The test system of the assay is Leishmania donovani. As to the kind of experiment: Leishmania intramacrophage assay. The format is functional, organism-based. Also noted: scale not given: in the data most compounds retested in dose-response had high values.

Hit rate of the full screen: of about 69,000 compounds, about 1,000 (1.4%) showed an effect of 50% or more. For the sample, strong results were picked, then their nearest neighbours and some compounds at random.

The values that follow come from ChEMBL document CHEMBL3988442, “University of Dundee, Small-Polar-MMV Screening Library” (2021).

On to `COCC(=O)N1CC(c2ccnc(Nc3cc(C(F)(F)F)ccn3)n2)C1`, for which, under “30.3 µM, […]”, the “Percent Effect” value came out at 23.24%.

With `CN(C)CCN1CC[C@@H]2[C@@H]1CCN2C(=O)c1cccc(Cl)c1`, under “30.3 µM, […]”, the “Percent Effect” value is 54.02%.

On to `Cc1cc(CC(C)Nc2ncnc3cccc(F)c23)[nH]n1` (configuration not stated), for which the “Percent Effect” value (30.3 µM, […]) turned out to be 6.483%.

`CCNC(=O)[C@@H]1C[C@@H](N)CN1Cc1ccc(Sc2ccc(C)cc2)o1`: where the note is “30.3 µM, […]”, the “Percent Effect” value turned out to be 97.85%.

Regarding `CNC(=O)C1CN(Cc2ccc(C#N)cc2F)c2ccccc2O1` (configuration not stated), the “Percent Effect” value (30.3 µM, […]) is reported as 34.5%.

On to `CCNC(=O)[C@@H]1C[C@H](N)CN1c1cc(C(F)(F)F)nc(N2CCCC2)n1`, for which the “Percent Effect” value (30.3 µM, […]) turned out to be 23.81%.

As to `CS(=O)(=O)N1CCO[C@@H]2CN(C(=O)N3CCOCC3)CC[C@@H]2C1`, the “Percent Effect” value (30.3 µM, […]) is given as 41.23%.

As for `Cc1nc(-c2cncnc2C2CCCNC2)no1.Cl.Cl` (configuration not stated), the “Percent Effect” value (30.3 µM, […]) worked out at 9.405%.

Turning to `Cc1cc(C)n(-c2cncc(N3CCC(C(=O)N(C)C)CC3)n2)n1`, the “Percent Effect” value (30.3 µM, […]) turned out to be -6.574%.

Take `CNS(=O)(=O)c1ccc(CNC(=O)N(CC(C)C)C(C)C)cc1`: the “Percent Effect” value (30.3 µM, […]) is -6.25%.

Regarding `CN[C@@H](CO)C(=O)NCc1cc2n(n1)CCCN(C1CCCCC1)C2`, the “Percent Effect” value (30.3 µM, […]) is 3.405%.

Take `O=C(Cn1ccc2ccc(Br)cc21)NC[C@@H]1CCCN2CCCC[C@H]12`: the “Percent Effect” value (30 µM, 30.03 µM) is -30.69%.

Regarding `CCO[C@@H]1CO[C@@]2(CCCN(C(=O)c3ccc(OC)c(F)c3)C2)C1`, the “Percent Effect” value (30 µM, 30.03 µM) is given as 6.334%.

As for `Cc1ccc(C2CCCN2S(=O)(=O)N(C)Cc2cnn(C)c2)o1` (configuration not stated), where the note is “30.3 µM, […]”, the “Percent Effect” value stood at -0.6676%.

`O=C(O)C(F)(F)F.O=C(c1ccccc1)N1CCCC2(CCN2Cc2cccc(F)c2)C1` (configuration not stated): the “Percent Effect” value (30.3 µM, […]) stood at 54.88%.

On to `CCS(=O)(=O)N1CCOC2(CCCN(c3cnccn3)C2)C1.O=C(O)C(F)(F)F` (configuration not stated), for which, under “30.3 µM, […]”, the “Percent Effect” value is reported as 26.09%.

For `CC(=O)Nc1nc(CNc2ccccc2CCC(F)(F)F)cs1`, for the setting “30.3 µM, […]”, the “Percent Effect” value is listed as -4.538%.

With `Cc1cc(C)n(CC2CCCN2CC(=O)N(C)Cc2ccco2)n1` (configuration not stated), the “Percent Effect” value (30.3 µM, […]) came out at 34.8%.

Take `COCc1noc(CNc2nc(C3CCCC3)nc3c2CCNCC3)n1`: the “Percent Effect” value (30.3 µM, […]) turned out to be 8.376%.

As for `COCC(=O)N1CCCC(COc2ccccc2C)C1` (configuration not stated), under “30.3 µM, […]”, the “Percent Effect” value is 0.2743%.

Consider `CC1(C(=O)NC2CCCC2)CCCN(c2ncccn2)C1` (configuration not stated), for which the “Percent Effect” value (30.3 µM, […]) is listed as 2.815%.

`Cc1nc2c(c(NCC(O)C(F)(F)F)n1)CCNCC2` (configuration not stated): under “30.3 µM, […]”, the “Percent Effect” value was determined as -15.94%.

Take `CN(Cc1ccsc1)C(=O)c1nc(N2CCCC2)ncc1Cl`: where the note is “30.3 µM, […]”, the “Percent Effect” value worked out at 20.2%.

`Cl.c1ccc(CCNc2cccc(C3CCCNC3)n2)cc1` (configuration not stated): where the note is “30.3 µM, […]”, the “Percent Effect” value was 71.14%.

With `COc1cc2nc(NCc3scnc3C)nc(N)c2cc1OC`, the “Percent Effect” value (30.3 µM, […]) is 62.63%.

For `CN(C)CCn1ccnc1C1CCCN(c2ncc(Cl)cc2F)C1` (configuration not stated), the “Percent Effect” value (30.3 µM, […]) is reported as 16%.

On to `O=S(=O)(c1ccccc1)N1CCC2(CCCN2Cc2cccc(F)c2)C1` (configuration not stated), for which the “Percent Effect” value (30.3 µM, […]) is given as 61.17%.

As for `Cc1ncn(CCNC(=O)Nc2ccc(F)c(Cl)c2)c(=O)c1C`, where the note is “30.3 µM, […]”, the “Percent Effect” value was 0.8424%.

As to `CN1CCCN(C(=O)c2nc3sccn3c2-c2ncc[nH]2)CC1`, the “Percent Effect” value (30.3 µM, […]) is on record as 0.9103%.

As for `COc1cccc(CN2CCCC3(CCN(C(=O)[C@H]4CCCO4)C3)C2)c1` (some centres not stated), the “Percent Effect” value (30 µM, 30.03 µM) worked out at 29.96%.

`CCOCC(O)CN1CCN(C(=O)C2CCC2)CC1` (configuration not stated): the “Percent Effect” value (30.3 µM, […]) was 23.63%.

With `O=C1CCOC[C@]2(CN(Cc3ccccc3)C[C@H]2c2ccccc2)N1`, the “Percent Effect” value (30.3 µM, […]) is recorded as -10.32%.

Regarding `CC(C)C(=O)N1CC[C@H]2N(C)CC[C@@]2(C(=O)Nc2ccccc2)CC1`, the “Percent Effect” value (30.3 µM, […]) amounted to 56.37%.

As for `COCCc1noc(C2CCN(S(=O)(=O)c3cccs3)CC2)n1`, the “Percent Effect” value (30.3 µM, […]) is recorded as 57.18%.

For the compound `Cc1cnc(C)c(N2CCCC(C/C=C/c3ccccc3)(C(=O)O)C2)n1` (configuration not stated), where the note is “30.3 µM, […]”, the “Percent Effect” value is 12.4%.

Regarding `CCc1nc(C2CCCN2Cc2nc(CCOC)no2)no1` (configuration not stated), where the note is “30 µM, 30.03 µM”, the “Percent Effect” value is recorded as 14.38%.

In the case of `CC(C)C(=O)N1CC[C@H]2N(C)CC[C@@]2(C(=O)Nc2cccnc2)CC1.O=C(O)C(F)(F)F.O=C(O)C(F)(F)F`, the “Percent Effect” value (30.3 µM, […]) was found to be 36.27%.

For the compound `CC(NCc1ccc(OCC(N)=O)cc1)c1ccc2c(c1)CCCC2` (configuration not stated), the “Percent Effect” value (30.3 µM, […]) was found to be 72.53%.

Regarding `CC(Nc1nc(-c2ccncc2)nc2c1CCNC2)c1ccccc1` (configuration not stated), the “Percent Effect” value (30.3 µM, […]) is listed as 41.34%.

As for `Cc1csc(N2CCN(Cc3cscn3)CC2C)n1` (configuration not stated), the “Percent Effect” value (30.3 µM, […]) was -18.36%.

In the case of `O=C(O)C(F)(F)F.O=C(c1ccno1)N1CCO[C@@H]2CC(COCc3ccccn3)C[C@H]21` (some centres not stated), the “Percent Effect” value (30.3 µM, […]) was determined as 6.888%.

For `CN(C)c1ccc(CC(=O)N[C@@H]2CCNC[C@H]2O)cc1`, for the setting “30 µM, 30.03 µM”, the “Percent Effect” value turned out to be -29.81%.

Take `Cc1noc(C)c1CN(C)C(=O)CCn1c(=O)n(C)c2ccccc21`: under “30.3 µM, […]”, the “Percent Effect” value is recorded as 50.75%.

Regarding `CN(C)c1ccc(C(=O)N2CCC(c3cc4ncccc4[nH]3)CC2)cc1`, the “Percent Effect” value (30.3 µM, […]) is -1.505%.

Consider `Cc1noc(C)c1CN(C)C(=O)Cn1c(=O)n(C)c2ccccc21`, for which, under “30.3 µM, […]”, the “Percent Effect” value is listed as 12.61%.

Regarding `O=C1COc2c(cccc2C(=O)N2CCCC(n3cccn3)C2)N1` (configuration not stated), the “Percent Effect” value (30.3 µM, […]) was determined as -19.69%.

Consider `Cc1cnc(C)c(N2CCCC(CO)(Cc3ccccc3C)C2)n1` (configuration not stated), for which the “Percent Effect” value (30.3 µM, […]) was 58.45%.
